Screens: PubChem BioAssay, several laboratories
HGIII-sPLA2 inh – Inhibits HGIII-sPLA2 liposome hydrolysis, primary screen. Q9NZ20. QFRET BODIPY PC-A2 liposome hydrolysis, fluorescence. inhibition, % at 12.2 µM. actives 0.56% (n = 370,000). AID 743126;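 active means inhibition above mean plus 3 SD of compounds lying within the high and low control bounds, cut at about 19% in these data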;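 further: 0% = median of test compound wells and 100% = no enzyme DMSO wells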
SUMO HTRF inh – SUMOylation inhibition; P63279; HTRF SUMOylation assay, SAE1/SAE2 + UBC9, in vitro; inhibition, % at 35 µM; actives 0.36% (n = 290,000); AID 2006; in the data active means inhibition above about 50%, passing the limit was not always enough; inconclusive means no clear call, values can overlap the other calls
Target sequence (P63279 whole entry, looked up): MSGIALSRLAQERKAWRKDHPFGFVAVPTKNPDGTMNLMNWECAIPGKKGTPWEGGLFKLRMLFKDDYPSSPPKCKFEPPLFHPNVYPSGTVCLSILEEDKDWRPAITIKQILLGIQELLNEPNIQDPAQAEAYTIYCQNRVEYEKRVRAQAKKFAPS
UBC13 polyUb – human UBC13 polyubiquitination inhibition; actives 0.47% (n = 330,000); P61088; inhibition, % at 20 µM; UBC13 polyubiquitin chain formation, TR-FRET; AID 485273; in the data active means inhibition above about 45%, passing the limit was not always enough; inconclusive means no clear call, values can overlap the other calls
Target sequence (P61088 whole entry, looked up): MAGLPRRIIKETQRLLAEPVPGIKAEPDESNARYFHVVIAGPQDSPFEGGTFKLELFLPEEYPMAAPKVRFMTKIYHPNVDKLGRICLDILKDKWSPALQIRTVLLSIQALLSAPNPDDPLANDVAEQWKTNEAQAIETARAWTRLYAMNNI
NR3A LBD binder – modulates the human NR3A ligand-binding domain; NR3A LBD differential scanning fluorimetry, Tm shift; 0% = protein alone, 100% = glycine-bound protein; Tm shift relative to glycine control, % at 25 µM; actives 2.5% (n = 340,000); AID 1259313;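 active means melting temperature shift of at least 10% of the positive control shift, at one fixed dose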
An asterisk follows results filed as active. A selection: hits, their analogues and other compounds. The true share with any hit is near 3.3%.

Screening C/C(=N\NC(=O)COc1ccccc1)c1ccc(O)cc1 returned HGIII-sPLA2 inh 2, SUMO HTRF inh 28, UBC13 polyUb -12 and NR3A LBD binder 13*.
Screening Cc1ccc(-c2n[nH]c(=S)n2-c2ccccc2)cc1 returned HGIII-sPLA2 inh 13, SUMO HTRF inh 17, UBC13 polyUb -18 and NR3A LBD binder 1.
`COc1ccc(C(=O)Oc2ccc(/C=N/NC(=O)c3ccccc3OC)cc2[N+](=O)[O-])cc1` gave HGIII-sPLA2 inh -5, SUMO HTRF inh 9, UBC13 polyUb -6 and NR3A LBD binder 1.
Screening Cn1c(=O)oc2cc(S(=O)(=O)N3CCN(c4cccc(C(F)(F)F)c4)CC3)ccc21 returned HGIII-sPLA2 inh 3.
For Cc1nc2ccc(-c3nc4cc(N)ccc4o3)cc2[nH]1 the results were HGIII-sPLA2 inh 0, SUMO HTRF inh 53*, UBC13 polyUb -3 and NR3A LBD binder -4.
Screening COc1ccc(NC(=O)CN(C)C(=O)/C=C/c2cn(-c3ccccc3)nc2-c2ccc(F)cc2)cc1 returned HGIII-sPLA2 inh 1, UBC13 polyUb -6 and NR3A LBD binder 10*.
For O=C(c1cccc(C(F)(F)F)c1)N1CC[C@H]2[C@H](CCCN2Cc2ccccc2)C1 the results were HGIII-sPLA2 inh -1.
CCOc1ccc(/C=N/Nc2cc(N3CCOCC3)nc(C)n2)c(O)c1 was read as HGIII-sPLA2 inh 8, SUMO HTRF inh -16, UBC13 polyUb -3 and NR3A LBD binder 7.
O=[N+]([O-])c1ccc(O)c(-c2nc(-c3ccccc3)c(-c3cccs3)[nH]2)c1 was read as HGIII-sPLA2 inh 0, SUMO HTRF inh -3, UBC13 polyUb -56 and NR3A LBD binder 30*.
Screening N#Cc1cc(-c2ccccc2)cnc1Sc1ccc(Cl)cc1 returned HGIII-sPLA2 inh 2, SUMO HTRF inh 17, UBC13 polyUb 24 and NR3A LBD binder 0.
Screening COc1ccc(/C=N/Nc2ccc([N+](=O)[O-])cc2)cc1O returned HGIII-sPLA2 inh -70, SUMO HTRF inh 3, UBC13 polyUb -148 and NR3A LBD binder 27*.
`COc1ccc(C2C(C(=O)N3CCCCC3C)CC(=O)N2c2ccc(OC)cc2)cc1` (configuration not stated) gave HGIII-sPLA2 inh 6.
Screening O=C(CSc1nc2ccc(Cl)cc2[nH]1)c1c[nH]c2ccccc12 returned HGIII-sPLA2 inh -37, SUMO HTRF inh 0, UBC13 polyUb 2 and NR3A LBD binder 12*.
COC(=O)[C@@]12CCCCC3=C1N(CCC3)C(=O)[C@H]2CC(=O)N1CCOCC1 was read as HGIII-sPLA2 inh 8.
Screening CCOC(=O)CC[C@@H]1CC[C@]2(CCCN(C(=O)C3CCCCC3)C2)O1 returned HGIII-sPLA2 inh 12.
CCOC(=O)[C@@]12CN(C(=O)OC(C)(C)C)CC=C1N(Cc1ccc(OC)cc1)C(=O)[C@H]2CC(=O)N1CCOCC1 was read as HGIII-sPLA2 inh -2.
For CCCOc1ccc(C(=O)NNC(=S)NC(=O)c2ccccc2)cc1 the results were HGIII-sPLA2 inh 20*, SUMO HTRF inh -55, UBC13 polyUb -22 and NR3A LBD binder 1.
Cc1cccc(N(Cc2ccccc2)C(=O)c2ccc(CS(C)(=O)=O)cc2)c1 was read as HGIII-sPLA2 inh -8, SUMO HTRF inh 4, UBC13 polyUb -6 and NR3A LBD binder 14*.
`C=CCOc1cccc(C(=O)N2CCC(CCC(=O)NC3CC3)CC2)c1` gave HGIII-sPLA2 inh 3, SUMO HTRF inh -2, UBC13 polyUb -6 and NR3A LBD binder 16*.
For Cc1ccc(/C=C2\SC(=S)N(CCCC(=O)Nc3nccs3)C2=O)cc1 the results were HGIII-sPLA2 inh 10, SUMO HTRF inh -3, UBC13 polyUb -7 and NR3A LBD binder 10*.
Screening COc1ccc(-c2nnn(Cc3ccccc3)n2)cc1 returned HGIII-sPLA2 inh 0, SUMO HTRF inh -10, UBC13 polyUb 1 and NR3A LBD binder 0.
Screening COc1ccc(C2CC(=O)C(c3ccccc3C)=CN2Cc2ccccc2)cc1 (configuration not stated) returned HGIII-sPLA2 inh -2.
`Cc1ccc(-c2nnn(CC(=O)Nc3ccc(S(=O)(=O)N4CCC(C)CC4)cc3)n2)cc1` gave HGIII-sPLA2 inh -16, SUMO HTRF inh 45, UBC13 polyUb -4 and NR3A LBD binder 55*.
Screening Cc1ccc(C(=O)NC2CCCCN(Cc3ccccc3C)C2=O)cc1 (configuration not stated) returned HGIII-sPLA2 inh -3.
CCCC(Oc1ccc(Br)cc1)c1nc2c3cc(OC)c(OC)cc3nc(=S)n2[nH]1 (configuration not stated) was read as HGIII-sPLA2 inh -2, SUMO HTRF inh -22, UBC13 polyUb 34 and NR3A LBD binder 16*.
`NC(=O)CC(NC(=O)Cc1cccc2ccccc12)c1ccc(NCCc2ccccc2F)c([N+](=O)[O-])c1` (configuration not stated) gave HGIII-sPLA2 inh -1, SUMO HTRF inh 50*, UBC13 polyUb -20 and NR3A LBD binder -2.
Screening COc1cccc(/C=N/NC(=O)C(=O)N/N=C/c2cccc(OC)c2OC)c1OC returned HGIII-sPLA2 inh 4, SUMO HTRF inh 2, UBC13 polyUb -13 and NR3A LBD binder -4.
`CCOC(=O)c1c(N)sc2c(NC(C)=O)cccc12` gave HGIII-sPLA2 inh 1, SUMO HTRF inh -7, UBC13 polyUb -5 and NR3A LBD binder 31*.
For COc1ccc(Nc2nc(-c3cccnc3)cs2)c(OC)c1 the results were HGIII-sPLA2 inh 5, SUMO HTRF inh -17, UBC13 polyUb -3 and NR3A LBD binder -15.
Screening Cc1ccc(-c2nnc(NC(=O)COc3ccc(F)cc3Cl)o2)cc1C returned HGIII-sPLA2 inh -8.
Screening O=C1/C(=C/C=C/c2ccco2)SC(=S)N1c1ccc(O)cc1 returned HGIII-sPLA2 inh -10, SUMO HTRF inh 64*, UBC13 polyUb 45 and NR3A LBD binder 3.
For CCCC(=O)N(CCN1CCOCC1)c1nc2c(C)ccc(C)c2s1 the results were HGIII-sPLA2 inh -2, SUMO HTRF inh -6, UBC13 polyUb 40 and NR3A LBD binder 4.
Screening CC1CCC2(CC1)CCN(CCCOC(=O)Nc1ccc3c(c1)OCO3)C2=O (configuration not stated) returned HGIII-sPLA2 inh 0.
O=C(N/N=C/c1ccc(O)cc1O)C(=O)N/N=C/c1ccc(O)cc1O was read as HGIII-sPLA2 inh -33, SUMO HTRF inh 95*, UBC13 polyUb 14 and NR3A LBD binder 36*.
For Cc1ccc(CN2CCCCC(NC(=O)c3c(F)cccc3F)C2=O)cc1 (configuration not stated) the results were HGIII-sPLA2 inh 0.
`O=C1OCCN1C(=O)[C@H]1[C@H](c2ccc([N+](=O)[O-])cc2)C(c2cccc(Cl)c2)=NN1c1ccccc1` gave HGIII-sPLA2 inh -16, SUMO HTRF inh 13, UBC13 polyUb -20 and NR3A LBD binder 13*.
For COc1ccc(-c2cc(C(=O)N/N=C/C(C)=C\c3ccco3)[nH]n2)cc1 the results were HGIII-sPLA2 inh -3.
`Cc1ccc(-c2cc(C(=O)NN=Cc3cc(Br)ccc3O)[nH]n2)cc1C` gave HGIII-sPLA2 inh 18.
